According to PubChem BioAssay (Tox21):
Inconclusive results are not listed. Calls of active or inactive are those of the source. Unless noted, calls come from the whole dose curve; as a rule, active = well fitted curve in the direction sought with a large enough effect in the repeat runs; inconclusive = weak or mixed curves; inactive = no such curve, though single readings can be large; an effect the other way counts as inactive or inconclusive.

What was measured:
[1] = qHTS assay for small molecule agonists of the p53 signaling pathway (AID 651631; calls by dose curve; note: nearly all actives have a fitted effect of over 15% in size)
Procedure, shortened: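 Read-out is beta-lactamase FRET fluorescence measured 2 h after substrate addition at room temperature, in HCT-116 cells with a p53 response element-driven reporter exposed to compounds for 16 h at 37 °C.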

[2] = qHTS assay for small molecule agonists of the p53 signaling pathway - cell viability (AID 651633; calls by dose curve; note: nearly all actives have a fitted effect of over 30% in size; note: potency is the fitted concentration of half-maximal effect)
Procedure, shortened: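 p53RE-bla cells, seeded at 4,000 per well and rested 5 h at 37 C/5% CO2, received compounds in DMSO for 16 h at 37 C. CellTiter-Glo was then added, and luminescence was read after 30 min at room temperature to gauge cytotoxicity.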

[3] = qHTS assay for small molecules that induce genotoxicity in human embryonic kidney cells expressing luciferase-tagged ATAD5 - cell viability (AID 651634; calls by dose curve; note: nearly all actives have a fitted effect of over 25% in size)
Procedure, shortened: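 Cells (HEK293T, luciferase-tagged ATAD5) are seeded at 2,000 per well, dosed with compound or DMSO vehicle, and incubated 15.5 hr at 37C and 5% CO2. CellTiter-Fluor is added for 30 min before fluorescence is measured.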

[4] = qHTS assay for small molecule disruptors of the mitochondrial membrane potential (AID 720635)
Procedure, shortened: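 HepG2 cells (2,000/well) attached overnight at 37C, then took compound for 1 hr at 37C, 5% CO2. Mito-MPS dye was added for 30 min; fluorescence was read at 490/535 nm (monomers) and 540/590 nm (aggregates).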

[5] = qHTS assay to test for compound auto fluorescence at 590 nm (red) in HepG2 cells (AID 720674)
Procedure, shortened: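 Intrinsic compound fluorescence in the red window (Ex/Em 540/590 nm) is measured in attached HepG2 cells exposed for 1 hr, DMSO vehicle as baseline, benchmarked to Rose Bengal sodium.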

[6] = qHTS assay to test for compound auto fluorescence at 535 nm (green) in HepG2 cells (AID 720675)
[7] = qHTS assay to test for compound auto fluorescence at 460 nm (blue) in HEK293 cells (AID 720678); note: potency is the fitted concentration of half-maximal effect
Procedure, shortened: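 Auto fluorescence in the blue band was quantified as triamterene equivalency. HEK293 cells were seeded at 2,000/well, dosed after a 4-5 hr attachment, and kept overnight at 37C before the 405/460 nm reading.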

[8] = qHTS assay to test for compound auto fluorescence at 590 nm (red) in HEK293 cells (AID 720679)
Procedure, shortened: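 Autofluorescence equivalency to Rose Bengal sodium, 540/590nm, in HEK293 cells exposed overnight to 23 nL compound per well.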

[9] = qHTS assay for small molecules that induce genotoxicity in human embryonic kidney cells expressing luciferase-tagged ATAD5 (AID 651632); note: nearly all actives have a fitted effect of over 15% in size
Procedure, shortened: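 Cells were seeded at 2,000 per well, dosed with compound, and incubated 16 hr at 37C in 5% CO2. Luciferase activity was then quantified after a 30 min room-temperature incubation with Amplite.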

[10] = qHTS assay for small molecule disruptors of the mitochondrial membrane potential - cell viability (AID 720634; calls by dose curve;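 note: human HepG2 liver cancer cells; series mostly up to about 83 µM; nearly all actives have a fitted effect of over 20% in size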)
Procedure, shortened: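 Cytotoxicity was measured by ATP quantitation in HepG2 wells that had first been treated with compound for 1 hr and stained with m-MPI dye; CellTiter-Glo incubation was 30 min at room temperature.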
% is set by controls: 0 for no effect and ±100 for the full control effect; tags give direction and shape of the fitted curve or compound fluorescence and quenching.

CC(C)Cc1ccc(CC(=O)O)cc1
inactive: Potency [1] | Potency [2] | Potency [3] | Potency [4] | outcome [5] | outcome [6] | Potency [7] | outcome [8]

CC(C)OC(=O)c1ccccc1C(=O)OC(C)C
inactive: Potency [9] | Potency [2] | Potency [3] | outcome [10] | Potency [4] | outcome [5] | outcome [6] | Potency [7] | outcome [8]

CC1CCCO1 (stereo not drawn)
inactive: Potency [1] | Potency [2] | Potency [3] | outcome [10] | outcome [5] | outcome [6] | Potency [7]

CCCCCCCC/C=C\CCCCCCCC(=O)OCCO
inactive: Potency [9] | Potency [2] | Potency [3] | outcome [10] | Potency [4] | outcome [5] | outcome [6] | Potency [7] | outcome [8]

CCCCCC
inactive: Potency [1] | Potency [2] | outcome [10] | outcome [5] | outcome [6] | Potency [7]

CC12CC3CC(C)(C1)CC(N)(C3)C2
inactive: Potency [1] | Potency [2] | Potency [3] | outcome [10] | Potency [4] | outcome [5] | outcome [6] | Potency [7] | outcome [8]

CC(C)(C)NCC(O)COc1cccc2c1C[C@H](O)[C@H](O)C2 (stereo partly drawn)
inactive: Potency [1] | Potency [2] | fluorescence, relative to Rose Bengal [5] 0.0921% [at 18.6 µM] | fluorescence, % of fluorescein control [6] 0.0163% [at 18.6 µM] | fluorescence, % of triamterene [7] 0.0252% [at 18.6 µM]

CCCCCCCCCCCCCOS(=O)(=O)O
active: Potency [2] 68.6 µM
inactive: Potency [9] | Potency [3] | outcome [10] | outcome [5] | outcome [6] | Potency [7] | outcome [8]

CC(C)c1ccc(C(=O)N=C(N)N)cc1S(C)(=O)=O
inactive: Potency [9] | Potency [2] | Potency [3] | Potency [4] | outcome [5] | outcome [6] | Potency [7] | outcome [8]

Cc1ccc(Nc2c(F)cccc2Cl)c(CC(=O)O)c1
inactive: Potency [9] | Potency [2] | Potency [3] | outcome [10] | outcome [5] | outcome [6] | Potency [7] | outcome [8]

CCCc1nc2c(C)cc(-c3nc4ccccc4n3C)cc2n1Cc1ccc(-c2ccccc2C(=O)O)cc1
inactive: Potency [9] | Potency [2] | Potency [3] | outcome [10] | outcome [5] | outcome [6] | Potency [7] | outcome [8]

CSCC[C@H](NC(=O)[C@H](Cc1c[nH]c2ccccc12)NC(=O)CCNC(=O)OC(C)(C)C)C(=O)N[C@@H](CC(=O)O)C(=O)N[C@@H](Cc1ccccc1)C(N)=O
inactive: Potency [9] | Potency [2] | Potency [3] | Potency [4] | outcome [5] | outcome [6] | Potency [7] | outcome [8]

O=C(O)c1cc(Cl)cc(Cl)c1O
inactive: Potency [9] | Potency [2] | Potency [3] | outcome [10] | outcome [5] | outcome [6] | Potency [7] | outcome [8]

CC(C(=O)O)c1ccc(C(=O)c2cccs2)cc1 (stereo not drawn)
inactive: Potency [9] | Potency [2] | Potency [3] | outcome [10] | fluorescence, relative to Rose Bengal [5] 0.487% [at 18.6 µM] | fluorescence, % of fluorescein control [6] -0.0382% [at 18.6 µM] | fluorescence, % of triamterene [7] -0.243% [at 18.6 µM] | fluorescence, % of fluorescent control [8] 0.162% [at 18.6 µM]

CCOC(=O)c1c(N)sc2c1CCN(Cc1ccccc1)C2
active: Potency [7] 14.1 µM [fluorescent]
inactive: Potency [9] | Potency [2] | Potency [3] | outcome [10] | outcome [5] | outcome [6] | outcome [8]

COc1cc(NCc2ccc3nc(N)nc(N)c3c2C)cc(OC)c1OC
active: Potency [2] 0.335 µM
inactive: Potency [9] | Potency [3] | outcome [10] | outcome [5] | outcome [6] | Potency [7] | outcome [8]

COc1cc(C(C)=O)ccc1OCCCN1CCC(c2noc3cc(F)ccc23)CC1
inactive: Potency [9] | Potency [2] | Potency [3] | outcome [10] | outcome [5] | outcome [6] | Potency [7] | outcome [8]
